# Measurements taken from PubChem BioAssay (NCATS).
# Records with an inconclusive call do not appear. Calls of active or inactive are those of the source. The call rests on the fitted dose curve; in most records, active means well fitted curve in the direction sought with a large enough effect; inconclusive means small, poorly fitted or top-dose-only effect, or another doubt; inactive means no such curve, though single readings can be large; an effect the other way counts as inactive or inconclusive.
# Assay: qHTS Screen of the MIPE 4.0 Collection Against Ewings Sarcoma (TC32) (AID 1259256); further: nearly all actives have a fitted effect of over 45% in size; further: potency means the concentration at half of the fitted maximal effect;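 on viability (percent of control): 100% = DMSO-treated cells and 0% = medium-only wells without cells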
# Settings: TC32 Ewing sarcoma viability, CellTiter-Glo, 48 h; series mostly up to 45.8 µM; viability (percent of control): at the top concentration
# How it was run: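 CellTiter-Glo luminescence after 48 h compound exposure (titration) gave viability; percent activity used DMSO-treated cells as no inhibition and medium-only wells as full inhibition. Cells grown in RPMI/5% FBS, dosed 4 h post-seeding.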
SMILES,Potency,viability (percent of control)
CC1=C[C@@H]2[C@@H]([C@@H](O)C[C@@]3(C)[C@H]2C[C@@H](C)[C@]3(O)C(=O)CO)[C@@]2(C)Cc3cnn(-c4ccccc4)c3C=C12,23.5 µM (active),–
Cn1c(=O)c(Oc2ccc(F)cc2F)cc2cnc(NC3CCOCC3)nc21,–,123% (inactive)
CNC(=O)[C@H](CC1=CN=C2C=CCC=C12)NC(=O)[C@@H](CC(=O)NO)CC(C)C,–,119% (inactive)
Nc1ncnc2c1c(-c1cccc(OCc3ccccc3)c1)cn2C1CC(CN2CCC2)C1 (stereo unspecified),4.69 µM (active),–
Clc1ccc(COC(Cn2ccnc2)c2ccc(Cl)cc2Cl)c(Cl)c1 (stereo unspecified),18.7 µM (active),–
C[C@@H](NC(=O)c1ncnc(N)c1Cl)c1ncc(C(=O)Nc2cc(C(F)(F)F)c(Cl)cn2)s1,23.5 µM (active),–
CN(C)CCOc1cc(-c2cn[nH]c2)ccc1NC(=O)C1COc2ccccc2O1 (stereo unspecified),11.8 µM (active),–
COc1c(C)cnc(Cn2cnc3c(Cl)nc(N)nc32)c1C,0.132 µM (active),–
Oc1ccc(C=Cc2cc(O)cc(O)c2)cc1,18.7 µM (active),–
CO[C@H]1/C=C\O[C@@]2(C)Oc3c(C)c(O)c4c(O)c(c5c(nc6cc(C)ccn65)c4c3C2=O)NC(=O)C(C)=CC=C[C@H](C)[C@H](O)[C@@H](C)[C@@H](O)[C@@H](C)[C@H](OC(C)=O)[C@H]1C,–,97% (inactive)
c1ccc(CNc2nc(N3CCOc4ccccc43)nc3c2CCCC3)cc1,–,103% (inactive)
CO[C@H]1/C=C\O[C@@]2(C)Oc3c(C)c(O)c4c(O)c(c(C=NN5CCN(C6CCCC6)CC5)c(O)c4c3C2=O)NC(=O)C(C)=CC=C[C@H](C)[C@H](O)[C@@H](C)[C@@H](O)[C@@H](C)[C@H](OC(C)=O)[C@H]1C,–,91% (inactive)
Cc1cccc(-c2[nH]c(C(C)(C)C)nc2-c2ccc3c(c2)OCO3)n1,10.5 µM (active),–
N#CC(c1ccc(Cl)cc1)c1c(Cl)cc(-n2ncc(=O)[nH]c2=O)cc1Cl (stereo unspecified),–,87.9% (inactive)
CNC(=O)c1ccc2c(C(=Nc3cccc(CN(C)C)c3)c3ccccc3)c(O)[nH]c2c1,–,93.7% (inactive)
CO[C@@H]1C(N(C)C(=O)c2ccccc2)C[C@H]2O[C@]1(C)n1c3ccccc3c3c4c(c5c6ccccc6n2c5c31)C(=O)NC4=O (stereo partly specified),3.32 µM (active),–
Cn1cnc(-c2cc3nccc(Oc4ccc(NC(=S)NC(=O)Cc5ccccc5)cc4F)c3s2)c1,18.7 µM (active),–
Cc1cc(-c2ncc(CC(=O)Nc3ccc(-c4cnccn4)cn3)cc2C)ccn1,23.5 µM (active),–
O=C1CN2Cc3c(ccc(Cl)c3Cl)N=C2N1,23.5 µM (active),–
C[C@H]1O[C@@H](n2cc(F)c(=O)[nH]c2=O)[C@H](O)[C@H]1O,9.35 µM (active),–
N#Cc1ccc(Oc2ccc3c(c2)COB3O)cc1,–,90.7% (inactive)
CNC(=O)c1c(-c2ccc(F)cc2)oc2cc(N(CCO)S(C)(=O)=O)c(C3CC3)cc12,–,106% (inactive)
Cc1cc(C(C)Nc2ccccc2)c2nc(N3CCOCC3)cc(=O)n2c1 (stereo unspecified),23.5 µM (active),–
Cc1nc2c([nH]1)CCN(C(=O)c1ccc(NC(=O)c3ccccc3-c3ccccc3)cc1)c1ccccc1-2,–,111% (inactive)
C[C@H]1COC2=C1C(=O)C(=O)c1c2ccc2c1CCCC2(C)C,23.5 µM (active),–
CC1CNc2c(cccc2S(=O)(=O)N[C@@H](CCCN=C(N)N)C(=O)N2CC[C@@H](C)C[C@@H]2C(=O)O)C1 (stereo partly specified),14.8 µM (active),–

# Assay: Identifying Small Molecule Inhibitors of Pancreatic Cancer Stem Cells (A2780, Spheroid) (AID 1259357);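 further: compound exposure lasted 48 h before the ATP luminescence read; 100% = DMSO treated cells and 0% = wells without cells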
# Settings: Potency: A2780 spheroid viability; series mostly up to 46.1 µM; viability (percent of control): at the top concentration
# How it was run: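 Luminescent ATP readout (CellTiter-Glo) quantifies surviving cells after a 48 h drug incubation. Normalization uses DMSO wells as no inhibition and media-only wells as full inhibition; bortezomib served as positive control.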
row,SMILES,viability (percent of control)
1,CC1=C[C@@H]2[C@@H]([C@@H](O)C[C@@]3(C)[C@H]2C[C@@H](C)[C@]3(O)C(=O)CO)[C@@]2(C)Cc3cnn(-c4ccccc4)c3C=C12,93.1% (inactive)
2,Cc1c(C(=O)Nc2ccc(N3C[C@@H](C)O[C@@H](C)C3)nc2)cccc1-c1ccc(OC(F)(F)F)cc1,51.8% (inactive)
3,CCCCOCCOc1nc(-c2ccc(C(=O)O)c(F)c2)sc1C,112% (inactive)

# Assay: Identifying Small Molecule Inhibitors of Pancreatic Cancer Stem Cells (SN12C, Adherent) (AID 1259358);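 further: cell survival measured after 48 h of compound exposure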
# Settings: viability/growth inhibition; series mostly up to 46.1 µM; viability (percent of control): at the top concentration
# How it was run: (§1)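 Cytotoxicity read by CellTiter-Glo luminescence after 48 h compound exposure at 37C; percent activity scaled between DMSO-treated cells and cell-free wells. Spheroid formats used cells pre-formed 14 days in stem cell media on hydrogel.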
row,SMILES,viability (percent of control)
1,O=C(O)c1ccc(O)c2ncc(N3CCOCC3)cc12,112% (inactive)
2,Cc1c(C(=O)Nc2ccc(N3C[C@@H](C)O[C@@H](C)C3)nc2)cccc1-c1ccc(OC(F)(F)F)cc1,89.5% (inactive)
3,CCCCOCCOc1nc(-c2ccc(C(=O)O)c(F)c2)sc1C,96.8% (inactive)

# Assay: Identifying Small Molecule Inhibitors of Pancreatic Cancer Stem Cells (A278, Adherent) (AID 1259361); further: nearly all actives have a fitted effect of over 35% in size;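 on viability (% of control): 100% = DMSO-treated cells and 0% = cell-free media-only wells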
# Settings: series mostly up to 46.1 µM; viability (% of control): at the top concentration
# How it was run: as §1
SMILES,IC50 (viability decrease),viability (% of control)
CC1=C[C@@H]2[C@@H]([C@@H](O)C[C@@]3(C)[C@H]2C[C@@H](C)[C@]3(O)C(=O)CO)[C@@]2(C)Cc3cnn(-c4ccccc4)c3C=C12,20.9 µM (active),–
COc1c(C)cnc(Cn2cnc3c(Cl)nc(N)nc32)c1C,0.0935 µM (active),–
CCCCOCCOc1nc(-c2ccc(C(=O)O)c(F)c2)sc1C,–,99.3 (inactive)

# Assay: P-glycoprotein substrates identified in KB-3-1 adenocarcinoma cell line, qHTS therapeutic library screen (AID 1346986); further: nearly all actives have a fitted effect of over 60% in size;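 further: potency means the concentration at half of the fitted maximal effect; potency is for cytotoxicity meaning loss of cell viability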; on activity change, negative = cytotoxicity: on the % scale 0 is the no-effect control and ±100 the full control effect
# Settings: KB-3-1 parental cells viability, CellTiter-Glo, 72 h; series mostly up to 44.5 µM; activity change, negative = cytotoxicity: at the top concentration
# How it was run: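 Dose-response cytotoxicity, KB-3-1 vs P-gp-high KB-8-5-11, no colchicine in assay medium. Read: CellTiter-Glo at 72 h.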
SMILES,"activity change, negative = cytotoxicity",Potency,outcome
Cn1c(=O)c(Oc2ccc(F)cc2F)cc2cnc(NC3CCOCC3)nc21,-27.7% (inactive),–,–
C[C@@H](NC(=O)c1ncnc(N)c1Cl)c1ncc(C(=O)Nc2cc(C(F)(F)F)c(Cl)cn2)s1,–,inactive,–
O=C(NC[C@H](O)CO)c1ccncc1Nc1ccc(I)cc1F,–,–,inactive
CNC(=O)c1ccc2c(C(=Nc3cccc(CN(C)C)c3)c3ccccc3)c(O)[nH]c2c1,–,inactive,–
Cc1cc(C(C)Nc2ccccc2)c2nc(N3CCOCC3)cc(=O)n2c1 (stereo unspecified),–,inactive,–
CSc1cccc(Nc2ncc3cc(-c4c(Cl)cccc4Cl)c(=O)n(C)c3n2)c1,–,2.06 µM (active),–
